Screens: PubChem, National Center for Advancing Translational Sciences (NCATS)
Pf growth 48h: Primary qHTS for delayed death inhibitors of the malarial parasite plastid, 48 hour incubation | P. falciparum luciferase growth in erythrocytes, 48 h | Potency, µM (titrated, usually from 28.7 µM), without a hit: at the highest dose activity change, negative = inhibition, hits mostly inhibitors | actives 5.9% (n = 310,000)
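A one-generation exposure of luciferase-tagged malaria parasites in RPMI 1640/Albumax erythrocyte culture, 37 C and 5% CO2. Inhibition is inferred from decreased luminescence after adding detection reagent.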
AMA1 RON2 block: qHTS for Inhibitors of AMA1-RON; Towards Development of Antimalarial Drug Lead: Primary Screen; Plasmodium falciparum AMA1 (3D7) - RON2 peptide interaction; actives 0.2% (n = 360,000); AID 720542, 2013; AlphaScreen AMA1-biotinylated RON2 peptide binding; Potency, µM (doses to about 58.2 µM), for the others: at the highest dose activity change, negative = inhibition, hits mostly inhibitors;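 also: 0% = vehicle wells and -100% = peptide control; nearly all actives have a fitted effect of over 45% in size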
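AMA1 (3D7) with his tag at 25 nM final met compounds first, then biotinylated RON2 peptide at 25 nM; detection used donor plus acceptor beads, 10 µg/mL apiece, read by AlphaScreen after 30 min at room temperature.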
Pf growth 96h: Primary qHTS for delayed death inhibitors of the malarial parasite plastid, 96 hour incubation | P. falciparum luciferase reporter growth, 96 h | Potency, µM (top dose mostly 28.7 µM), for inactives: at the highest dose activity change, negative = inhibition, most hits filed as inhibitors | actives 6.9% (n = 320,000)
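P. falciparum expressing integrated firefly luciferase grown in erythrocytes (2% hematocrit, 0.05% parasitemia final) with compounds for 96 hours at 37 C, 5% CO2. Growth inhibition read as loss of luminescence after adding luciferase detection reagent.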
VACV mCherry inh: qHTS for Stage-Specific Inhibitors of Vaccinia Orthopoxvirus: mCherry Reporter Primary qHTS | Vaccinia virus mCherry reporter infection, fluorescence | Potency, µM (highest dose often 36.5 µM), for inactives: at the highest dose activity change, negative = inhibition, most hits filed as inhibitors | actives 0.63% (n = 310,000) | AID 720579, 2013; calls by dose curve; tested in A549 cells; also: nearly all actives have a fitted effect of over 35% in size
Vaccinia Venus: qHTS for Stage-Specific Inhibitors of Vaccinia Orthopoxvirus: Venus Reporter Primary qHTS | Potency, µM (titrated, usually from 36.5 µM), for the others: top-dose activity change, negative = inhibition, most hits filed as inhibitors | Vaccinia virus Venus reporter expression, fluorescence | AID 720580, 2013 | actives 0.46% (n = 330,000); calls by dose curve; tested in A549 cells; also: nearly all actives have a fitted effect of over 30% in size
* marks the source's active call; other numbers are inactive results; i = inactive; ? = inconclusive; · = not tested or not shown; [ ] = dose if it differs, or a comment. Shown are actives, neighbours in structure and some others; about 8.7% of the full set was active somewhere. Unless noted, calls follow the shape of the dose curve; as a rule, active = well fitted curve in the direction sought with a large enough effect; inconclusive = small, poorly fitted or top-dose-only effect, or another doubt; inactive = no such curve, though single readings can be large; an effect the other way counts as inactive or inconclusive. Unless noted, % is scaled to controls: 0 for no effect and ±100 for the full control effect; potency is read from the fitted curve at half-maximal effect.

SMILES	Pf growth 48h	AMA1 RON2 block	Pf growth 96h	VACV mCherry inh	Vaccinia Venus
CS(=O)(=O)c1ncc(N(Cc2ccco2)Cc2cccs2)c(C(=O)Nc2ccccc2F)n1	·	·	·	-6%	1%
CC1CCc2nc(-c3cc4c(ccc5ccccc54)oc3=O)sc2C1 (stereo not drawn)	·	·	·	29%	30%
O=C(NC12CC3CC(CC(C3)C1)C2)OCCNC1CCCCC1	?	-6%	10µM*	-6%	-9%
Cn1c(SCC(=O)c2ccc3c(c2)OCO3)nnc1C1COc2ccccc2O1 (stereo not drawn)	?	49%	12µM*	·	·
O=C(Nc1ccccc1)C1=C(c2ccccc2)S(=O)(=O)CCS1(=O)=O	12µM*	8%	?	?	?
COC(=O)C1C(=O)C2=C(CC1C)NC(C)=C(C(=O)OC1CCCC1)C2c1ccc(N(C)C)cc1 (stereo not drawn)	5.2µM*	-12%	-7%	·	·
CCn1c(NC(=O)C2CCCCC2)nc2ccccc21	10µM*	100%	351%	-27%	?
CCOC(=O)C(CCc1ccccc1)NC1CCc2ccccc2N(CC(=O)O)C1=O (stereo not drawn)	9.5µM*	·	12µM*	·	·
Nc1c(S(=O)(=O)c2cccs2)c2nc3ccccc3nc2n1Cc1ccc2c(c1)OCO2	15µM*	1%	·	?	-21%
CC(C)CN(C(=O)c1ccc([N+](=O)[O-])s1)c1c(N)n(Cc2ccccc2)c(=O)[nH]c1=O	8%	15%	?	20µM*	?
C=CCn1c(O)c(N=NC(=S)Nc2cccc(C)c2)c2ccccc21	1.9µM*	-30%	-23%	-23%	-28%
C[C@@H](NCCc1ccc(O)cc1)[C@@H](O)c1ccc(O)cc1	·	20%	·	i	-8%
CCNc1nc(NCC)n2c(SCC(=O)Nc3ccc(C)c(C)c3)nnc2n1	9.3µM*	-5%	-33%	0%	-10%
Cc1cccc(Nc2cc(C)nc3nc(Cc4ccc(Cl)cc4)nn23)c1	·	·	·	-17%	-16%
Cc1cccc(-c2nnc(SCC#N)n2Cc2ccccc2)c1	·	4%	?	·	·
O=C(CNC(=O)c1[nH]cnc1C(=O)NC(c1ccccc1)c1ccccc1)OCc1ccccc1	?	150%	1.9µM*	-1%	-6%
CCSc1ccc([C@@H]2[C@H]3C(=O)N(C)C(=O)[C@H]3[C@]3(C(=O)OC)CCCCN23)cc1OC	10µM*	-13%	?	-20%	?
Cc1cccc(NC(=O)C(=O)NCCc2csc(-c3ccc(C(F)(F)F)cc3)n2)c1C	·	·	·	-17%	-18%
COC(=O)CN1C(CN2CCOCC2)=Nc2ccc(Br)cc2C1c1ccccc1 (stereo not drawn)	?	4%	?	i[7.34 µM]	0%[7.34 µM]
FC(F)(F)c1ccc(C2[C@H]3CN(CC4CCCCC4)[C@H](c4ccccc4)C34CC2(c2cccnc2)C4)cc1 (stereo partly drawn)	3.3µM*	-17%	3.3µM*	-15%	-7%
CC1CCN(S(=O)(=O)c2ccc(F)c(C(=O)O)c2)CC1	?	-2%	-25%	-7%	-7%
O=C(NCCCSc1ccccc1)c1cc(Cl)ccc1O	?	18%	12µM*	·	·
CN(Cc1ccc2nonc2c1)Cc1nc(Cc2cccc(F)c2)no1	?	31%	13µM*	·	·
C=CCNCCCCOc1ccc(Br)cc1C	-21%	22%	9.3µM*	-20%	-11%
CCN1CCN(C(=O)c2cnn(-c3ncc4c(n3)-c3ccccc3CCC4)c2COC)CC1	·	·	·	-1%	-19%
SMILES	Pf growth 48h	AMA1 RON2 block	Pf growth 96h	VACV mCherry inh	Vaccinia Venus
COc1ccc(S(=O)(=O)NCc2cccnc2)cc1C(=O)Nc1ccccc1	-14%	-11%	10µM*	-12%	-8%
c1coc(CNCc2cccs2)c1	23%	7%	9.3µM*	-1%	-7%
Cc1c(C)c2c(c(C)c1OC(=O)CCC(=O)O)CC[C@@](C)(CCC[C@H](C)CCC[C@H](C)CCCC(C)C)O2	?	·	12µM*	·	·
C=CCNC(=O)c1ccccc1NS(=O)(=O)c1ccccc1	-7%	-5%	9.3µM*	·	-7%
Cc1cc(=O)n(CC(=O)NCc2ccc(OC(C)C)cc2)c2c1c(C)nn2-c1cccc(F)c1	·	·	·	-25%	-12%
N#Cc1cccc(S(=O)(=O)N2CCN(S(=O)(=O)c3ccc4c(c3)OCCO4)CC2)c1	·	·	·	35%	-5%
NC(=O)c1ccsc1NC(=O)c1nc(-c2ccccc2)n(-c2ccccc2)n1	7.4µM*	40%	7.4µM*	·	·
O=C(Cc1ccc(NC(=O)N2CCCCc3ccccc32)cc1)NCc1ccccc1	·	·	·	-17%	-17%
Cc1cc([N+](=O)[O-])ccc1NC(=O)c1sc2ncn(CC(=O)N3CCOCC3)c(=O)c2c1C	?	0%	15µM*	·	·
COc1ccccc1CC(=O)Nc1ccc(-c2nnc(-c3ccco3)o2)cc1	8.3µM*	12%	135%	?	-25%
CCOc1ccccc1N(C)S(=O)(=O)c1ccc2c(c1)N(C(C)=O)CCO2	-2%	-10%	1.9µM*	-18%	-6%
S=C(N/N=C/c1cccs1)NC1CC2CCC1C2 (stereo not drawn)	?	11%	10µM*	-15%	-5%
COc1ccc(-c2nc3ccc(NC(=O)CO)cc3c(=O)n2Cc2cccc(Cl)c2)cc1COc1ccc(NC(C)=O)cc1	·	·	·	-15%	-11%
CCOC(=O)N1CCC(NC(=O)c2cc(C(=O)Nc3cccc(C(F)(F)F)c3)ccc2CO)CC1	-10%	2%	2.3µM*	i	?
COC(=O)C(=Cc1ccccc1[N+](=O)[O-])C(=O)OC	?	5%	9.3µM*	·	·
CCOc1ccc(C2CC(c3c(O)n(C4CCCCC4)c(=O)[nH]c3=O)=Nc3ccccc3S2)cc1 (stereo not drawn)	·	·	·	-8%	-2%
CCOc1ccc(CNC(=O)CCS(=O)(=O)c2cc3c4c(c2)CCN4C(=O)CC3)cc1	·	·	·	-11%	4%
Cc1cc(=O)[nH]c(NN=Cc2c(Cl)cccc2Cl)n1	·	90%	·	-9%	-13%
Cc1cccc(C)c1NC(=O)CSc1nnc(NC(=O)c2ccccc2C(=O)O)s1	0%	11%	?	·	·
Cc1ccccc1NC(=O)Nc1ccc2nc(N3CCN(C)CC3)cc(C)c2c1	·	·	·	-11%	-7%
COCCN1C=C(C(=O)OC)C(c2cc(Br)c(OC)c(OC)c2)C(C(=O)OC)=C1	3.3µM*	31%	4%	·	?
CCCCNC(=O)c1cccc(S(=O)(=O)N2CC3(C)CC2CC(C)(C)C3)c1 (stereo not drawn)	?	5%	12µM*	·	·
